Bioassay records deposited in PubChem by several laboratories.
Sampled rows, rich in hits. Any-hit rate of the full collection: about 4.9%.
Mdm2 MdmX PPI: disrupts the human Mdm2-MdmX interaction. SaOS-2 split-luciferase Mdm2/MdmX complementation, luminescence. inhibition, % at 8 µM. O15151+Q00987. 330,000 compounds, 3% hits;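 active = inhibition of at least 50% at 8 µM in the primary screen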
Target sequence (O15151 whole entry, looked up): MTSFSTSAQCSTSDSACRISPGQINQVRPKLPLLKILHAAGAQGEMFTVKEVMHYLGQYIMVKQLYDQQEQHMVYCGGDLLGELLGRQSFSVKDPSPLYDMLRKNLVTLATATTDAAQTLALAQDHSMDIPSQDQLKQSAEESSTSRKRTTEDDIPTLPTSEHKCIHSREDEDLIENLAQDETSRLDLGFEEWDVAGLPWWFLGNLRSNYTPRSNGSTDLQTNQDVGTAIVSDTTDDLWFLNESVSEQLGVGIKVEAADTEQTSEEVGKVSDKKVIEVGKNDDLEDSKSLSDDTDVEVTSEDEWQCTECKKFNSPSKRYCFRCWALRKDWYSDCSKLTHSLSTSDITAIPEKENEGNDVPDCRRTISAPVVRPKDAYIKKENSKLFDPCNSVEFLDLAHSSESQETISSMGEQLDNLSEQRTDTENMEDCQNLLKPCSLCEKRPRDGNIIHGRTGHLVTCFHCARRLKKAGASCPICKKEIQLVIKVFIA
Target sequence (Q00987 whole entry, looked up): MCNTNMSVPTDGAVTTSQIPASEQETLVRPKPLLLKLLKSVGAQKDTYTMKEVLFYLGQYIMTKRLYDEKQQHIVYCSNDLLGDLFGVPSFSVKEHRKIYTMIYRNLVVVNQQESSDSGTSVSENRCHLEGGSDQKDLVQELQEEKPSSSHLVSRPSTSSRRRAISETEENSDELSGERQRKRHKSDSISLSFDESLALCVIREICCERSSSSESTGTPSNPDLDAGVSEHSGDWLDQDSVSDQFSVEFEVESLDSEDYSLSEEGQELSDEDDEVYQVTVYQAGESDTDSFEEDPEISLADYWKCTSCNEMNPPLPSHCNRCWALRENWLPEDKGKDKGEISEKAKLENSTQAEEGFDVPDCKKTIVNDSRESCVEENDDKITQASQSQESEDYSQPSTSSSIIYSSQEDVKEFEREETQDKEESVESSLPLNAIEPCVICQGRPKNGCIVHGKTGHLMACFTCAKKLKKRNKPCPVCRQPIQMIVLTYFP
CSC inhib: blocks cancer stem cells; AID 2717; cancer stem cell-like cells viability, luminescence; inhibition, % at 7.5 µM; 300,000 compounds, 1.1% hits; in the data active = inhibition above about 75%; inconclusive = no clear call, values can overlap the other calls; tested in HMLE shEcad cells
Beta apoptosis: blocks beta cell apoptosis; INS-1E cytokine-induced death, ATP luminescence, 48 h; percent of positive-control rescue, neutral wells zero; protection from apoptosis, % (test concentration not listed); 300,000 compounds, 0.8% hits; AID 435005;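 active = Every replicate reaches about 75%, or at least half do and their mean reaches it too, limit read from the data; inconclusive = At least half of replicates reach the limit but their mean does not; inactive = Under half of replicates reach the limit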;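 note: higher means more ATP so stronger rescue from cytokine killing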
Calb FLC: C. albicans growth modulation with fluconazole | C. albicans CaCi-2 (fluconazole-resistant clinical isolate) + fluconazole, Alamar Blue growth, 48 h | growth inhibition, % (test concentration not listed) | 300,000 compounds, 0.57% hits;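 active = growth inhibition above about 58% in most replicates, limit read from the data, passing the limit was not always enough; inconclusive = exactly half the replicates above a set limit; inactive = most replicates below a set limit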;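 note: all wells also contain fluconazole at 8 µg/ml as a sub-toxic cotreatment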
PP1 counter: counter-screen for PP5 inhibitors: inhibitors of human PP1-alpha | purified PP1alpha, OMFP fluorescence | inhibition, % at 6.7 µM | 320,000 compounds, 0.9% hits | AID 2235;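 active = inhibition above the mean inhibition of all tested compounds plus 3 SD, computed separately for each screening campaign, cut at about 15% in these data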
PP5 inh: PP5 (human) phosphatase inhibition; P53041; purified PP5c, OMFP substrate fluorescence; inhibition, % at 6.7 µM; 320,000 compounds, 0.18% hits;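 active = inhibition above the campaign's mean inhibition across all tested compounds plus 3 SD, cut at about 9.5% in these data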
PP1 inh confirm: human PP1 phosphatase inhibition, confirmation. purified PP1alpha, OMFP substrate fluorescence. inhibition, % at 6.7 µM. 1,900 compounds, 52% hits. AID 2358. shares compounds with PP1 counter;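 active = mean PP1 inhibition above a set limit taken from the earlier primary screen, cut at about 15% in these data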
PP5 counter: inhibits human PP5 phosphatase in PP1 counter-screen. shares compounds with PP1 counter. purified PP5c, OMFP fluorescence. inhibition, % at 6.7 µM. 1,900 compounds, 4% hits. AID 2360;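 active = mean PP5 inhibition over triplicate wells above about 9.5% taken from the earlier PP1 screen, limit read from the data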
Hits are given with their value; - = inactive; ? = inconclusive; . = no result shown.

SMILES	Mdm2 MdmX PPI	CSC inhib	Beta apoptosis	Calb FLC	PP1 counter	PP5 inh	PP1 inh confirm	PP5 counter
COc1ccc(NC(=O)c2cc(S(=O)(=O)N3CCCCC3)c[nH]2)c(OC)c1	-	-	-	-	-	-	.	.
Cc1ccccc1C1C(C#N)=C2N=C(N)c3c(sc4c3CCCCC4)N2C2=C1C(=O)CCC2 (stereo not drawn)	-	-	-	-	25.4	-	18.2	-
O=C(CN1CCCCCC1)NC(c1ccccc1)c1ccccc1	-	-	-	-	-	-	.	.
COc1ccc(NC(=S)N2CCN(C(=O)c3ccccc3)CC2)cc1	-	-	-	-	-	-	.	.
C=CCOc1ccc(/C=C/C(=O)OCC(=O)N(C)CC(=O)Nc2ccccc2Cl)cc1	-	-	-	-	-	-	.	.
O=C(CCn1cccn1)Nc1ccc(-c2ccno2)cc1	-	-	-	-	-	-	.	.
O=C(NCc1ccc(Cl)cc1)c1ccc(-c2ccccc2C(F)(F)F)o1	-	-	-	-	-	-	.	.
Cc1nc(C)c(C(=O)OCC(=O)Nc2cccc(C)c2C)s1	-	-	-	.	-	-	.	.
CCCCC[C@H](O)/C=C/[C@@H]1[C@@H](C/C=C\CCCC(=O)OC)[C@@H](O)C[C@H]1O	-	-	-	.	46.3	-	43.1	-
COc1cc(/C=N\NC(=O)c2ccc(Cn3nc([N+](=O)[O-])c(Cl)c3C)o2)ccc1O	-	-	-	-	-	-	.	.
CCc1c(C)nc(SCC(=O)c2cccs2)c(C#N)c1C	-	-	-	-	-	-	.	.
COc1ccccc1CNC(=O)C1=CCN(S(=O)(=O)c2ccc(C)cc2)CC1	-	-	-	-	-	-	.	.
O=C1OC(=O)C2C1[C@@H]1CC[C@H]2O1 (stereo partly drawn)	-	-	-	.	79	77	66	69
CCN(CC)S(=O)(=O)c1ccc(N2CCCC2)c(NC(=O)CN2C(=O)NC3(CCCC3)C2=O)c1	-	-	-	.	21	-	-	-
Cc1c(NC(=O)c2cccnc2C(=O)O)cccc1C(=O)O	-	-	-	-	25	-	-	-
Cc1nc(SC2CC(=O)N(c3ccccc3)C2=O)n[nH]1 (stereo not drawn)	-	-	-	-	20.9	-	-	-
COc1cccc(OCCCn2cc(/C=C3/C(=N)N4C=C(C)SC4=NC3=O)c3ccccc32)c1	-	-	-	-	-	-	.	.
COc1ccccc1CNS(=O)(=O)c1cc2c3c(c1)C(C)C(=O)N3CCC2 (stereo not drawn)	-	-	-	-	-	-	.	.
CCOC(=O)c1ccc(NC(=S)N2CCN(C(=O)C3CCCO3)CC2)cc1 (stereo not drawn)	-	-	-	-	-	-	.	.
O=C(CCN1C(=O)/C(=C/C=C/c2ccccc2)SC1=S)Nc1cccnc1	-	-	-	-	20	-	-	-
CC1(C)CC(=O)N(c2cccc(C(F)(F)F)c2)C(=O)C1	-	-	-	-	-	-	.	.
COc1ccc(NC(=O)NNC(=O)COc2ccc3cc(Br)ccc3c2)c(OC)c1	-	-	-	-	20	-	23	-
O=C(CCNS(=O)(=O)c1ccccc1)NNC(=O)C1COc2ccccc2O1 (stereo not drawn)	-	-	.	-	-	-	.	.
Cc1sc(NC(=O)C2CSC3(C)CCC(=O)N23)nc1-c1ccccc1 (stereo not drawn)	-	-	-	-	-	-	.	.
COc1ccc(NC(=O)COc2cccc3c2CCN(C)C3=O)c(OC)c1	-	-	-	-	-	-	.	.
SMILES	Mdm2 MdmX PPI	CSC inhib	Beta apoptosis	Calb FLC	PP1 counter	PP5 inh	PP1 inh confirm	PP5 counter
COc1ccccc1/C=C1\SC(=S)N(CCC(=O)Nc2ccc(C(=O)O)c(O)c2)C1=O	-	-	-	-	27	-	-	-
CCOc1ccccc1NC(=O)CNS(=O)(=O)c1ccc2nc(C)sc2c1	-	-	-	-	-	-	.	.
Cc1ccc(-n2ncc3c(N4CCCC(C)C4)ncnc32)c(C)c1 (stereo not drawn)	-	-	-	-	-	-	.	.
C=CCOC(=O)C1=C[C@H](c2csc3ccccc23)C[C@H](OCc2ccc(CO)cc2)O1	-	-	-	-	22	-	-	-
CC1(O)C(=O)C=C2C=C(c3ccc(C#N)cc3)OC=C2C1=O (stereo not drawn)	-	-	-	-	35.5	-	21.4	-
CCOc1ccccc1NC(=O)CSc1nc2nc(-c3cccs3)cc(C(F)(F)F)c2c(=O)[nH]1	-	-	-	-	21	-	-	-
CCN(CC)S(=O)(=O)c1cccc(C(=O)N/N=C/c2ccc(O)c(O)c2O)c1	.	-	-	.	20.1	-	32.9	-
COc1ccc(CNC(=O)c2cc3c(=O)n4cccc(C)c4nc3n(CC3CCCO3)c2=N)cc1 (stereo not drawn)	-	-	.	-	-	-	.	.
O=C(N/N=C/c1coc2ccc(Cl)cc2c1=O)c1ccc(O)cc1	-	-	-	-	.	.	.	.
O=C(CSc1cccc[n+]1[O-])N1CCCCCC1	-	-	-	-	-	-	.	.
COc1ccc(-n2nc(C(=O)O)cc2-c2ccccc2)cc1	-	-	-	-	26	-	24	-
O=S(=O)(c1ccc(SCc2ccc(Br)cc2)nc1)N1CCCCC1	-	.	.	.	.	.	.	.
CCC(=O)Nc1cc(-c2cc3ccccc3oc2=O)ccc1OC	-	-	-	-	-	-	.	.
Cc1cc(C(=O)C[N+]2(C)CCOCC2)c(C)n1-c1ccc(Br)cc1	-	-	.	-	-	-	.	.
O=C(Nc1nnc(-c2ccc3c(c2)CCCC3)o1)c1ccccc1Cl	-	-	.	-	25	-	25	-
Cc1cc(/C=N/NC(N)=S)c(C)n1-c1ccc(Br)cc1	-	-	-	-	24.6	-	16.4	-
Nc1ccc2ncccc2c1N	.	-	-	.	-	-	.	.
CC(C)(C)C1CCC2(CC1)Nc1cccc3cccc(c13)N2	-	-	-	-	31	-	25	-
CCCOc1cccc(C2C(C(=O)c3ccc(C)o3)=C(O)C(=O)N2c2nc(C)c(C(C)=O)s2)c1 (stereo not drawn)	-	-	-	-	25	-	32	-
COCCN(C(=O)COC(=O)Cc1ccc(Cl)cc1Cl)c1c(N)n(Cc2ccccc2)c(=O)[nH]c1=O	-	-	-	-	81	-	-	-
CCc1nc2sc3ccccc3c(=O)c2c(=O)n1CCOC	-	-	-	-	-	-	.	.
COc1cnc(-c2ccccn2)nc1Oc1ccc(Cl)cc1	-	-	-	-	58	-	39	-
COc1ccc(-c2csc(/C(C#N)=C\c3cccc([N+](=O)[O-])c3)n2)cc1	-	-	-	-	-	-	.	.
CCC1=NN(C(=O)c2ccc(Cl)cc2)C(O)(c2ccccc2)C1 (stereo not drawn)	-	-	-	-	-	-	.	.
